PLK1 PBD block = PLK1 (human) polo-box domain binding inhibition; P53350; Plk1 PBD binding of FITC phosphopeptide, fluorescence polarization; Potency, µM, inactives show max response, negative = inhibition, most hits filed as inhibitors; 360,000 tested, 2.8% active; further: potency means the concentration at half of the fitted maximal effect; series mostly up to about 57 µM; on the % scale 0 is the no-effect control and ±100 the full control effect; nearly all actives have a fitted effect of over 65% in size
Target sequence (P53350 whole entry, looked up, the tested form may be a part): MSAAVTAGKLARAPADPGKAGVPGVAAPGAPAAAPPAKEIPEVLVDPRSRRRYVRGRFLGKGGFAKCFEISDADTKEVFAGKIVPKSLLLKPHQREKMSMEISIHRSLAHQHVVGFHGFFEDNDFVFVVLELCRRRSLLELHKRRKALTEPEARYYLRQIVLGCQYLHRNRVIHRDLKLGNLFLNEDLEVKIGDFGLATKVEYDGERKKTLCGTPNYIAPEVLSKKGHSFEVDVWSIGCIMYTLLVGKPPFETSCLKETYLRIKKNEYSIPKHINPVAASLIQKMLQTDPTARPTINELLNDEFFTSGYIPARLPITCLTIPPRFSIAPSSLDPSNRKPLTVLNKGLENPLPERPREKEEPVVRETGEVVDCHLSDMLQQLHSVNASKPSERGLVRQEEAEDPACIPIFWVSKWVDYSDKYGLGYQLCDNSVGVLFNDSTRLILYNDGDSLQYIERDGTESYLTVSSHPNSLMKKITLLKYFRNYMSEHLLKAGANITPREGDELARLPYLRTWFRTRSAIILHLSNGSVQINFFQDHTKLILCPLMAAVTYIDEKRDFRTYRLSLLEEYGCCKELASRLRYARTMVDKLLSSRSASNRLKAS
PI5P4Ka inh = blocks human PI5P4K alpha kinase activity | P48426 | PI5P4Kalpha enzyme, ADP-Glo luminescence, 60 min; active compounds read low | max response, % | 330,000 tested, 1.2% active | AID 652105; active means max response of -50% or lower; inconclusive means between -30% and -50%; inactive means -30% or higher; further: value at the top dose of about 77 µM; on the % scale 0 is the no-effect control and ±100 the full control effect
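ADP-Glo luminescence end-point after a 60 min room-temperature kinase reaction. PI5P4Kalpha and substrate in HEPES pH 7.4 buffer with EGTA, 0.1% CHAPS and 5% DMSO; ATP at 5 microM final.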
Rango dissoc inh = prevents RanGTP from dissociating the Rango-importin beta complex; O95149+P62826; AID 540253; Potency, µM (doses to about 46.1 µM), inactives show at the top dose activity change, negative = inhibition; 340,000 tested, 0.071% active; Biochemical FRET Rango-importin beta, RanGTP-induced dissociation; calls by dose curve; further: potency means the concentration at half of the fitted maximal effect; % of control where 0% means no effect; nearly all actives have a fitted effect of over 45% in size
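Compounds preincubate 5 min with complex of recombinant Rango and importin beta in PBS with 1 mM DTT. Ran (0.6 uM) loaded with 2 mM GTP plus 0.2 uM RCC1 starts dissociation; FRET is recorded 45 min later.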
Rango-impB inh = prevents formation of the Rango-importin beta complex; Q14974; Rango CFP/YFP FRET sensor + importin beta, 45 min; Potency, µM (titrated, usually from 92.2 µM), without a hit: at the top dose inhibition of complex formation; 340,000 tested, 0.031% active; AID 540263; calls by dose curve;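 further: potency means the concentration at half of the fitted maximal effect; 0% = DMSO wells and 100% = buffer wells lacking importin beta; nearly all actives have a fitted effect of over 15% in size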
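FRET biosensor Rango (snurportin 1 IBB between N-terminal EYFP and C-terminal Cerulean), 50 nM in PBS/1 mM DTT/0.02% Tween-20/0.1% BSA, preincubated 5 min RT with compound; 0.125 microM importin beta added, 45 min RT, CFP/YFP FRET ratio read.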
GCN5L2 inh = inhibitors of human GCN5L2 histone acetyltransferase; Q92830; Potency, µM (doses to about 58.9 µM), for the others: top-dose activity change, negative = inhibition, usual class: inhibitors; 390,000 tested, 0.21% active; GCN5L2 HAT assay, ThioGlo1 CoA-SH fluorescence; further: potency means the concentration at half of the fitted maximal effect; on the % scale 0 is the no-effect control and ±100 the full control effect
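Fluorescence readout, Ex340nm/Em540nm: ThioGlo1 (50uM final) reacts with free CoA thiol released as 20nM GCN5L2 acetylates H3(1-25) peptide (75uM) using acetyl-CoA (70uM). Compound and enzyme sat 15 min beforehand; 20 min room-temperature reaction.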
VDR inh = blocks the human vitamin D receptor; P11473; VDR-SRC2-3 peptide fluorescence polarization, 2 h; Potency, µM, without a hit: max response, negative = inhibition, usual class: inhibitors; 400,000 tested, 0.93% active; further: potency means the concentration at half of the fitted maximal effect; on the % scale 0 is the no-effect control and ±100 the full control effect
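FP read-out; VDR + SRC2-3 coactivator peptide; 23 nl compound by pintool; 2 h RT incubation; reagents held at 4 deg C, protected from light.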
* marks the source's active call; other numbers are inactive results; ? = inconclusive; . = no result shown. Hits are enriched below; roughly 3.6% of the tested compounds scored in any of these assays. Unless noted, the call rests on the fitted dose curve; in most records, active means well fitted curve in the direction sought with a large enough effect; inconclusive means small, poorly fitted or top-dose-only effect, or another doubt; inactive means no such curve, though single readings can be large; an effect the other way counts as inactive or inconclusive.

SMILES	PLK1 PBD block	PI5P4Ka inh	Rango dissoc inh	Rango-impB inh	GCN5L2 inh	VDR inh
COC(=O)C1=C(C)N(c2ccc(Cl)cc2)/C(=C/c2ccc(O)cc2)C1=O	-16%	1	-7%	0%	1%	-2%
CCc1nc(SCC(=O)c2cccc([N+](=O)[O-])c2)n[nH]1	-3%	-20	-7%	5%	-5%	50µM*
NC(=O)C1CCN(S(=O)(=O)c2ccc(N3CCCCS3(=O)=O)cc2)CC1	.	.	.	.	7%	6%
N#Cc1ccc2sn(-c3ccccc3)c(=O)c2c1	2.7µM*	-108*	.	.	.	.
CN(C)/C=N/c1nc2nccc(-c3ccc(Cl)cc3)n2n1	2%	3	0%	0%	-29%	-6%
O=C(c1coc(=O)c(Br)c1)N1CCC(C(O)(c2ccccc2)c2ccccc2)CC1	3%	-22	-8%	-2%	-7%	-20%
COc1ccc(-c2nc3ccccc3nc2-c2ccccc2)cc1	21µM*	-13	-10%	3%	-7%	?
Cc1cccc2cc(C#N)c(N3CCOCC3)nc12	2%	-1	18µM*	?	-3%	5%
Cc1ccc(-n2c(=O)c3sc4ccccc4c3n(C)c2=O)cc1F	.	.	.	.	-10%	-6%
Cc1ccc(Nc2nnc(SCC(O)=C(C#N)c3nc4ccccc4[nH]3)s2)c(C)c1	-25%	?	?	?	.	8%
COC(=O)c1ccc(NC2=CC(=O)CC(C)(C)C2)cc1	3.4µM*	?	-6%	-4%	-6%	-22%
COc1ccc(/C=N\NC(=O)c2cc(O)c(O)c(O)c2)cc1COc1ccc(C(=O)OCC(C)C)cc1	0%	-72*	19%	-1%	-28%	-7%
CC(C)CCn1c(O)c(N=NC(=O)Cn2ccc(C(F)(F)F)n2)c2ccccc21	24µM*	-16	-7%	-3%	3%	79µM*
CCN(CC)S(=O)(=O)c1ccc(-c2cn3cc(Cl)ccc3n2)cc1	12µM*	-15	-6%	-3%	-8%	-21%
C(=C\c1ccc2ccccc2n1)/c1ccccc1	4%	-6	9%	0%	-16%	-1%
Cc1[nH]n(-c2ccccc2)c(=O)c1-c1ccc(Cl)cc1	27µM*	-8	6%	-3%	1%	-11%
CCOc1ccc(NC(=O)CSc2nnc3c(n2)[nH]c2ccc(S(=O)(=O)N4CCCCC4)cc23)cc1	.	.	.	.	.	10%
CCOC(=O)c1c[nH]c2c(C)ccc(Cl)c2c1=O	19µM*	-24	-16%	3%	-14%	79µM*
COc1ccc(-c2coc3c(CN4CCOCC4)c(O)ccc3c2=O)cc1	-4%	1	1%	-7%	?	-4%
O=C(O)c1cccc(N/N=C/c2ccc(OC(F)(F)F)cc2)c1	-24%	5	-15%	-1%	21%	-1%
CCc1ccc(NC(=O)C(C)Sc2nc(-c3ccco3)c(C#N)c(=O)[nH]2)cc1 (stereo not drawn)	24µM*	-57*	-1%	?	-12%	?
O=C(c1ccccc1)N1CCc2cc(CNS(=O)(=O)c3ccccc3Cl)ccc21	.	.	.	.	-13%	17%
CSc1ccc(C2N=C(c3ccccc3)NO2)cc1 (stereo not drawn)	-16%	3	5%	?	-1%	-15%
CCOC(=O)c1cccc(NC(=O)NC(C)c2c(-n3cccc3)sc3c2CCN(C)C3)c1 (stereo not drawn)	.	.	.	.	0%	10%
CN1CCN(C(=O)/C(=C/c2cn(C)c3ccccc23)NC(=O)c2ccccc2)CC1	-20%	-2	-1%	1%	1%	5%
SMILES	PLK1 PBD block	PI5P4Ka inh	Rango dissoc inh	Rango-impB inh	GCN5L2 inh	VDR inh
Oc1ccc(CNCc2ccc3c(c2)OCO3)c2cccnc12	.	.	.	.	-2%	.
O=[N+]([O-])c1ccc(N/N=C/c2ccc(O)c(O)c2O)c(S(=O)(=O)N2CCOCC2)c1	3µM*	-98*	3%	4%	-12%	?
N#Cc1c(-c2ccccc2)cc(-c2ccccc2)[nH]c1=O	-6%	1	-12%	2%	1%	-6%
CCOC(=O)N1CCC(NC(=O)c2ccc3c(c2)N(Cc2ccc(F)cc2)C(=O)c2ccccc2S3(=O)=O)CC1	.	.	.	.	-8%	8%
COc1ccc(C)cc1Nc1nc(-c2ccccc2O)nc2ccccc12	-8%	38	-8%	-3%	?	-3%
CCOC(=O)C1C(c2ccc3c(c2)OCO3)NC(=O)NC1(O)C(F)(F)F (stereo not drawn)	3µM*	-53*	-11%	-4%	-3%	?
Cc1ccccc1/C=N/n1c(COc2ccccc2)n[nH]c1=S	?	1	-19%	-1%	-1%	8%
COc1ccccc1N1CCN(C(=O)CSc2nc(-c3ccc(C(C)C)cc3)no2)CC1	.	.	.	.	20%	17%
O=C(SCc1c(O)c2ccccc2oc1=O)c1ccccc1	13µM*	-27	.	.	.	.
COc1ccccc1-c1nn2c(-c3cc(C)[nH]n3)nnc2s1	.	.	.	.	.	-5%
Cc1ccc(-n2c(N)c(C(=O)N3CCOCC3)sc2=S)cc1	15µM*	.	8%	-4%	?	89µM*
CC(=O)c1cccc(S(=O)(=O)NC2CC2)c1	27µM*	-9	12%	-1%	0%	-4%
C=CCOc1c(Br)cc(/C=N/O)cc1OCC	30µM*	5	-18%	-4%	-5%	-17%
CC(c1n[nH]c(=S)n1Cc1ccccc1)N(C)C (stereo not drawn)	19µM*	-20	5%	-1%	1%	?
CCn1nc(NS(=O)(=O)c2ccccc2)c2cc3ccccc3nc21	27µM*	-13	?	2%	1%	?
O=c1cc(O)nc(-c2ccccc2)s1	?	-15	-27%	?	-13%	-23%
